Measured values reported in PubChem BioAssay (NCI).
Compounds without any hit were thinned out: in the full panel of roughly 83,000, 20% have a hit.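 The endpoint reported here, percent growth, reads 100 for growth as untreated, 0 for no net growth and -100 for all cells dead.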 Activity calls are given as the source filed them. The calls were made as follows: active = growth percent below 10; inactive = the rest.

What follows are compounds tested on SR leukemia (assay: NCI-60 one-dose screen, 48 h (100 = growth as untreated, 0 = no growth, -100 = all killed)). Conditions: 10 µM.

| SMILES | growth |
| --- | --- |
| O=C(O)c1ccc(-n2cc(CNc3ccc(Cl)cc3)c(-c3ccccc3)n2)cc1 | 69.1% (inactive) |
| Cc1ccc(C(=O)C2C(=O)C3CCC2C3)cc1 (stereo not given) | 129% (inactive) |
| COc1cc2c(Nc3ccc(S(N)(=O)=O)cc3)ncnc2c(OC)c1OC | 99.9% (inactive) |
| CN1CCN(CC(=O)Nc2cccc(-n3cc(-c4ccncc4)c(-c4ccc(Cl)c(O)c4)n3)c2)CC1 | 5.84% (active) |
| O=[N+]([O-])c1cccc(/C=N/NC(=S)NC23CC4CC(CC(C4)C2)C3)c1 | 81.4% (inactive) |
| CN1CCN(c2cc3c(cc2F)c(=O)c(C(=O)O)cn3-c2ccc(F)cc2)CC1 | 96.4% (inactive) |
| O=C(CN1CCN(C(=O)c2ccccc2)CC1)Nc1ccccc1SCc1ccccc1 | 71% (inactive) |
| Clc1ccc2c(c1)C(N1CCNCC1)=Nc1ccccc1O2 | 3.72% (active) |
| CCOC(=O)c1cc(C(=O)c2cc(OC)c(OC)c(OC)c2)n2ncc3ccccc3c12 | 23.1% (inactive) |
| CC(=O)C1CCC2C3CC=C4CC(SC(=N)N)CCC4(C)C3CCC12C (stereo not given) | -36% (active) |
| COc1cc2c(Nc3ccc(-c4ccc(N)cc4)cc3)ncnc2c(OC)c1OC | 31.8% (inactive) |
| C#C[C@]1(O)CCC2C3CCc4cc(OC5CCCC5)ccc4C3CC[C@@]21C (stereo not given in full) | 15.1% (inactive) |
| Cc1cc(SC#N)cc(C(C)(C)C)c1O | 86% (inactive) |
| Cc1cc(CCNC=O)c(C)c2c1sc1ccccc12 | 89.4% (inactive) |
| CO[C@H]1CC(O[C@@H]2/C(C)=C/C[C@@H]3C[C@@H](C[C@]4(C=C[C@H](C)[C@@H](C5CCCCC5)O4)O3)OC(=O)[C@@H]3C=C(C)[C@@H](O)[C@H]4OC/C(=C\C=C\[C@@H]2C)[C@]43O)O[C@@H](C)C1O[C@H]1C[C@H](OC)[C@@H](O)[C@H](C)O1 (stereo not given in full) | -52.8% (active) |
| CCN(CC)c1ccc(/C=C2\SC(=O)C(Nc3nnc(-c4cccnc4SCc4ccccc4)o3)C2=O)cc1 (stereo not given) | 11.8% (inactive) |
| O=C(N/N=C/c1ccc([N+](=O)[O-])cc1)c1ccccc1Nc1cccc(C(F)(F)F)c1 | 104% (inactive) |
| CC(=O)[C@H]1CC[C@]2(C)[C@@H]1CC[C@@H]1[C@@]3(C)CC(CCC#N)(CCC#N)C(=O)C(C)(C)[C@@H]3CC[C@]12C | 101% (inactive) |
| Cc1cc(CSc2ccccc2C(=O)N2CC=C(c3ccccc3)CC2)on1 | 85.3% (inactive) |
| N#Cc1ccc(C(=O)CSc2nccc(Nc3ccc(C(=O)O)cc3)n2)cc1 | 106% (inactive) |

| SMILES | growth |
| --- | --- |
| COc1ccc2nc3cc(Cl)ccc3c(Nc3cc(CN4CCCC4)c(O)c(CN4CCCC4)c3)c2n1 | -18.6% (active) |
| O=C(N/N=C/c1ccc(Cl)cc1)c1ccc(Cc2n[nH]c(=O)c3cccnc23)cc1 | 135% (inactive) |
| O=S(=O)(Oc1ccc(-c2ccc3sccc3c2)cc1)c1ccc(F)cc1 | 86.3% (inactive) |
| CNC(=O)c1c(I)c(NC(C)=O)c(I)c(C(=O)O)c1I | 104% (inactive) |
| C/C(=N\O)c1ccc(NC(=O)CSc2nnc(-c3ccccc3)n2-c2ccccc2)cc1 | 106% (inactive) |
| COc1ccc(/C=C2/SC(=S)NC2=O)c(OC)c1OC | 72.4% (inactive) |
| C[C@]12CC[C@@H]3c4ccc(O)cc4CC[C@H]3[C@@H]1CC[C@@H]2NS(=O)(=O)c1ccc(C(F)(F)F)cc1 | 18.9% (inactive) |
| NS(=O)(=O)c1ccc(Br)cc1 | 106% (inactive) |
| CNS(=O)(=O)Oc1ccc(-c2ccc3occc3c2)cc1 | 111% (inactive) |
| COc1cc(-c2nn(-c3cccc(NC(=O)CCN4CCN(c5ccccc5)CC4)c3)cc2-c2ccncc2)ccc1Cl | 4.54% (active) |
| CCN(CC)CC(=O)N(CC)c1ccc(C)c(Cl)c1 | 82.3% (inactive) |
| Cc1cccc(N=Cc2ccccc2O)c1C | 111% (inactive) |
| CCCCC1(O)CCCCC1 | 92.6% (inactive) |
| COc1ccc(/C=C2\CCCC3=C2N=C2SC(C)=CN2C3c2ccc(OC)cc2)cc1 (stereo not given) | 100% (inactive) |
| c1ccc(CSc2ncccc2-c2nnc(SCCN3CCOCC3)o2)cc1 | 104% (inactive) |
| C/C=C/C1=CN2C(=O)c3cc(OC4OC(C)C(NC)C(C)(O)C4O)c(C)c(O)c3N=C[C@@H]2C1 (stereo not given in full) | 0.588% (active) |
| C[C@]12CC[C@@H]3c4ccc(OS(=O)(=O)O)cc4CC[C@H]3[C@@H]1CC[C@@H]2NS(=O)(=O)c1ccc(-c2ccccc2)cc1 | 38.6% (inactive) |
| COc1ccc(/C(C#N)=C/c2ccccc2OC)cc1 | 34.7% (inactive) |
| COc1ccc(Cc2cnc(N)nc2N)cc1OC | 98.9% (inactive) |
| Cc1cc(CC(C)CC(C)(C)C)n(O)c(=O)c1 (stereo not given) (tested in a mixture with another compound) | 2.72% (active) |

The compounds below were run on RPMI-8226 leukemia in the same assay as above. Conditions: 10 µM.

| SMILES | growth |
| --- | --- |
| O=C(O)c1ccc(-n2cc(CNc3ccc(Cl)cc3)c(-c3ccccc3)n2)cc1 | 89.1% (inactive) |
| Cc1ccc(C(=O)C2C(=O)C3CCC2C3)cc1 (stereo not given) | 99.3% (inactive) |
| COc1cc2c(Nc3ccc(S(N)(=O)=O)cc3)ncnc2c(OC)c1OC | 99.1% (inactive) |
| CN1CCN(CC(=O)Nc2cccc(-n3cc(-c4ccncc4)c(-c4ccc(Cl)c(O)c4)n3)c2)CC1 | 15.9% (inactive) |
| O=[N+]([O-])c1cccc(/C=N/NC(=S)NC23CC4CC(CC(C4)C2)C3)c1 | 93.1% (inactive) |
| CN1CCN(c2cc3c(cc2F)c(=O)c(C(=O)O)cn3-c2ccc(F)cc2)CC1 | 101% (inactive) |
| O=C(CN1CCN(C(=O)c2ccccc2)CC1)Nc1ccccc1SCc1ccccc1 | 68.3% (inactive) |
| Clc1ccc2c(c1)C(N1CCNCC1)=Nc1ccccc1O2 | 50% (inactive) |
| CCOC(=O)c1cc(C(=O)c2cc(OC)c(OC)c(OC)c2)n2ncc3ccccc3c12 | 81.9% (inactive) |
| CC(=O)C1CCC2C3CC=C4CC(SC(=N)N)CCC4(C)C3CCC12C (stereo not given) | -7.56% (active) |
| COc1cc2c(Nc3ccc(-c4ccc(N)cc4)cc3)ncnc2c(OC)c1OC | 39.5% (inactive) |
| C#C[C@]1(O)CCC2C3CCc4cc(OC5CCCC5)ccc4C3CC[C@@]21C (stereo not given in full) | 80.4% (inactive) |
| Cc1cc(SC#N)cc(C(C)(C)C)c1O | 96.6% (inactive) |
| Cc1cc(CCNC=O)c(C)c2c1sc1ccccc12 | 92.4% (inactive) |
| CO[C@H]1CC(O[C@@H]2/C(C)=C/C[C@@H]3C[C@@H](C[C@]4(C=C[C@H](C)[C@@H](C5CCCCC5)O4)O3)OC(=O)[C@@H]3C=C(C)[C@@H](O)[C@H]4OC/C(=C\C=C\[C@@H]2C)[C@]43O)O[C@@H](C)C1O[C@H]1C[C@H](OC)[C@@H](O)[C@H](C)O1 (stereo not given in full) | -25.1% (active) |
| CCN(CC)c1ccc(/C=C2\SC(=O)C(Nc3nnc(-c4cccnc4SCc4ccccc4)o3)C2=O)cc1 (stereo not given) | 23.4% (inactive) |
| O=C(N/N=C/c1ccc([N+](=O)[O-])cc1)c1ccccc1Nc1cccc(C(F)(F)F)c1 | 90.4% (inactive) |
| CC(=O)[C@H]1CC[C@]2(C)[C@@H]1CC[C@@H]1[C@@]3(C)CC(CCC#N)(CCC#N)C(=O)C(C)(C)[C@@H]3CC[C@]12C | 107% (inactive) |
| Cc1cc(CSc2ccccc2C(=O)N2CC=C(c3ccccc3)CC2)on1 | 84.9% (inactive) |
| N#Cc1ccc(C(=O)CSc2nccc(Nc3ccc(C(=O)O)cc3)n2)cc1 | 108% (inactive) |

| SMILES | growth |
| --- | --- |
| COc1ccc2nc3cc(Cl)ccc3c(Nc3cc(CN4CCCC4)c(O)c(CN4CCCC4)c3)c2n1 | -3.6% (active) |
| O=C(N/N=C/c1ccc(Cl)cc1)c1ccc(Cc2n[nH]c(=O)c3cccnc23)cc1 | 117% (inactive) |
| O=S(=O)(Oc1ccc(-c2ccc3sccc3c2)cc1)c1ccc(F)cc1 | 96.4% (inactive) |
| CNC(=O)c1c(I)c(NC(C)=O)c(I)c(C(=O)O)c1I | 110% (inactive) |
| C/C(=N\O)c1ccc(NC(=O)CSc2nnc(-c3ccccc3)n2-c2ccccc2)cc1 | 91.2% (inactive) |
| COc1ccc(/C=C2/SC(=S)NC2=O)c(OC)c1OC | 79.4% (inactive) |
| C[C@]12CC[C@@H]3c4ccc(O)cc4CC[C@H]3[C@@H]1CC[C@@H]2NS(=O)(=O)c1ccc(C(F)(F)F)cc1 | 34.8% (inactive) |
| NS(=O)(=O)c1ccc(Br)cc1 | 108% (inactive) |
| CNS(=O)(=O)Oc1ccc(-c2ccc3occc3c2)cc1 | 109% (inactive) |
| COc1cc(-c2nn(-c3cccc(NC(=O)CCN4CCN(c5ccccc5)CC4)c3)cc2-c2ccncc2)ccc1Cl | 20.6% (inactive) |
| CCN(CC)CC(=O)N(CC)c1ccc(C)c(Cl)c1 | 97.2% (inactive) |
| Cc1cccc(N=Cc2ccccc2O)c1C | 96.9% (inactive) |
| CCCCC1(O)CCCCC1 | 101% (inactive) |
| COc1ccc(/C=C2\CCCC3=C2N=C2SC(C)=CN2C3c2ccc(OC)cc2)cc1 (stereo not given) | 71.2% (inactive) |
| c1ccc(CSc2ncccc2-c2nnc(SCCN3CCOCC3)o2)cc1 | 104% (inactive) |
| C/C=C/C1=CN2C(=O)c3cc(OC4OC(C)C(NC)C(C)(O)C4O)c(C)c(O)c3N=C[C@@H]2C1 (stereo not given in full) | 7.45% (active) |
| C[C@]12CC[C@@H]3c4ccc(OS(=O)(=O)O)cc4CC[C@H]3[C@@H]1CC[C@@H]2NS(=O)(=O)c1ccc(-c2ccccc2)cc1 | 32.4% (inactive) |
| COc1ccc(/C(C#N)=C/c2ccccc2OC)cc1 | 52.3% (inactive) |
| COc1ccc(Cc2cnc(N)nc2N)cc1OC | 102% (inactive) |
| Cc1cc(CC(C)CC(C)(C)C)n(O)c(=O)c1 (stereo not given) (tested in a mixture with another compound) | 39.8% (inactive) |
